# Experimental data taken from PubChem BioAssay AID1159580 (chemical genetic matrix, 2015).
# About 2,000 (36%) of roughly 5,500 compounds were called active. Roughly 18% stayed inconclusive and do not appear here. The list shows a part of the results. A number with no mark means an inactive call. Rule as the data show it: active = normalized growth mostly below about 0.91 (no sharp cut-off); inconclusive = no clear call, values can overlap the other calls; inactive = mostly above about 0.92.
# Test: chemical genetic growth profiling, strain panel (AID 1159580);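 also: tested at 20 µM; growth read once vehicle control cultures reached saturation at 30 °C; 1 = growth at the plate median or of vehicle wells; lower values mean less growth of the strain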
# Details: S. cerevisiae deletion strains, growth OD
smiles,measurement,setting,value
C=C(C)/C=C1/C=CC(=O)C(C)=C1,normalized growth,"locus YBR021W, strain FUR4, hits give low values",0.466 (active)
same,normalized growth,"locus YBR229C, strain ROT2, hits give low values",0.99
same,normalized growth,"locus YCL029C, strain bik1, hits give low values",0.611 (active)
same,normalized growth,"locus YDL035C, strain GPR1, hits give low values",0.185 (active)
same,normalized growth,"locus YDL074C, strain BRE1, hits give low values",0.26 (active)
same,normalized growth,"locus YDL101C, strain DUN1, hits give low values",0.803 (active)
same,normalized growth,"locus YDL185W, strain tfp1, hits give low values",0.06 (active)
same,normalized growth,"locus YDL192W, strain arf1, hits give low values",0.0749 (active)
same,normalized growth,"locus YDR101C, strain arx1, hits give low values",0.613 (active)
same,normalized growth,"locus YDR162C, strain NBP2, hits give low values",0.208 (active)
same,normalized growth,"locus YDR318W, strain mcm21, hits give low values",0.0733 (active)
same,normalized growth,"locus YDR388W, hits give low values",0.544 (active)
same,normalized growth,"locus YDR502C, strain sam2, hits give low values",0.0764 (active)
same,normalized growth,"locus YEL061C, strain CIN8, hits give low values",0.288 (active)
same,normalized growth,"locus YER110C, hits give low values",0.472 (active)
same,normalized growth,"locus YER155C, strain BEM2, hits give low values",0.27 (active)
same,normalized growth,"locus YER167W, strain BCK2, hits give low values",0.151 (active)
same,normalized growth,"locus YGL078C, strain dbp3, hits give low values",0.0621 (active)
same,normalized growth,"locus YGL086W, strain mad1, hits give low values",0.0823 (active)
same,normalized growth,"locus YGL248W, strain PDE1, hits give low values",0.152 (active)
same,normalized growth,"locus YGR078C, strain PAC10, hits give low values",0.097 (active)
same,normalized growth,"locus YGR135W, strain pre9, hits give low values",0.129 (active)
same,normalized growth,"locus YGR252W, strain gcn5, hits give low values",0.264 (active)
same,normalized growth,"locus YHR079C, strain IRE1 (second series), hits give low values",0.687 (active)
same,normalized growth,"locus YHR094C, strain hxt1, hits give low values",0.088 (active)
same,normalized growth,"locus YHR129C, strain ARP1, hits give low values",0.107 (active)
same,normalized growth,"locus YHR200W, strain rpn10, hits give low values",0.27 (active)
same,normalized growth,"locus YIL066C, strain RNR3, hits give low values",0.458 (active)
same,normalized growth,"locus YIL073C, strain SPO22, hits give low values",0.179 (active)
same,normalized growth,"locus YIL125W, strain kgd1, hits give low values",0.0607 (active)
same,normalized growth,"locus YIR030C, strain dcg1, hits give low values",0.42 (active)
same,normalized growth,"locus YJL095W, strain BCK1, hits give low values",0.375 (active)
same,normalized growth,"locus YJL134W, strain LCB3, hits give low values",0.183 (active)
same,normalized growth,"locus YJL168C, strain set2, hits give low values",0.203 (active)
same,normalized growth,"locus YJL187C, strain SWE1 (second series), hits give low values",0.636 (active)
same,normalized growth,"locus YKL068W, hits give low values",0.0579 (active)
same,normalized growth,"locus YKL085W, strain MDH1 (second series), hits give low values",0.0777 (active)
same,normalized growth,"locus YKL085W, strain MDH1, hits give low values",0.0777 (active)
same,normalized growth,"locus YKL190W, strain CNB1, hits give low values",0.198 (active)
same,normalized growth,"locus YKR001C, strain vps1, hits give low values",0.0676 (active)
same,normalized growth,"locus YLR039C, strain RIC1, hits give low values",0.166 (active)
same,normalized growth,"locus YLR058C, strain SHM2, hits give low values",0.755 (active)
same,normalized growth,"locus YLR102C, strain apc9, hits give low values",0.0756 (active)
same,normalized growth,"locus YLR262C, strain YPT6, hits give low values",0.152 (active)
same,normalized growth,"locus YLR268W, strain sec22, hits give low values",0.076 (active)
same,normalized growth,"locus YLR330W, strain CHS5, hits give low values",0.0909 (active)
same,normalized growth,"locus YLR371W, strain rom2, hits give low values",0.0908 (active)
same,normalized growth,"locus YLR418C, strain cdc73, hits give low values",0.116 (active)
same,normalized growth,"locus YML016C, strain PPZ1, hits give low values",0.228 (active)
same,normalized growth,"locus YML032C, strain rad52, hits give low values",0.7 (active)
same,normalized growth,"locus YML124C, strain tub3, hits give low values",0.174 (active)
same,normalized growth,"locus YMR078C, strain ctf18, hits give low values",0.0861 (active)
same,normalized growth,"locus YMR223W, strain ubp8, hits give low values",0.108 (active)
same,normalized growth,"locus YMR307W, strain GAS1, hits give low values",0.147 (active)
same,normalized growth,"locus YNL067W, strain RPL9B, hits give low values",0.0907 (active)
same,normalized growth,"locus YNL128W, strain TEP1, hits give low values",0.229 (active)
same,normalized growth,"locus YNL233W, strain BNI4, hits give low values",0.188 (active)
same,normalized growth,"locus YNL250W, strain rad50, hits give low values",0.0988 (active)
same,normalized growth,"locus YNL271C, strain bni1, hits give low values",0.0645 (active)
same,normalized growth,"locus YNL298W, strain CLA4, hits give low values",0.06 (active)
same,normalized growth,"locus YNL307C, strain MCK1, hits give low values",0.0748 (active)
same,normalized growth,"locus YNR052C, strain pop2, hits give low values",0.748 (active)
same,normalized growth,"locus YOL006C, strain TOP1, hits give low values",0.202 (active)
same,normalized growth,"locus YOL012C, strain htz1",0.247
same,normalized growth,"locus YOL147C, strain pex11, hits give low values",0.464 (active)
same,normalized growth,"locus YOR061W, strain CKA2, hits give low values",0.449 (active)
same,normalized growth,"locus YOR069W, strain VPS5, hits give low values",0.0688 (active)
same,normalized growth,"locus YOR136W, strain idh2, hits give low values",0.106 (active)
same,normalized growth,"locus YOR144C, strain elg1, hits give low values",0.646 (active)
same,normalized growth,"locus YOR184W, strain ser1, hits give low values",0.0806 (active)
same,normalized growth,"locus YOR316C, strain cot1, hits give low values",0.0831 (active)
same,normalized growth,"locus YPL055C, strain LGE1, hits give low values",0.103 (active)
same,normalized growth,"locus YPR119W, strain clb2, hits give low values",0.0703 (active)
same,normalized growth,"locus YPR141C, strain kar3, hits give low values",0.0832 (active)
same,normalized growth,"locus YPR163C, strain tif3, hits give low values",0.0853 (active)
same,normalized growth,"locus YPR167C, strain met16, hits give low values",0.0692 (active)
same,normalized growth,"strain wtn01, hits give low values",0.0763 (active)
